Assay outcomes as filed in PubChem BioAssay.
The list is not random: actives were taken first. Their share in the collection is about 1.3%.
RecA intein inh: inhibitors of M. tuberculosis RecA intein splicing; cell-free RecA intein splicing, fluorescence; inhibition, % (no concentration beside the values); actives 0.75% (n = 290,000); in the data active = inhibition above about 30%;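 also: 0% = vehicle wells and 100% = reference inhibitor control wells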
PrP 5UTR inh: inhibition of PrP 5' UTR reporter expression | AID 488862 | cell-based PrP 5' UTR mRNA reporter, plate reader | actives 0.35% (n = 340,000) | inhibition, % (no concentration beside the values); in the data active = inhibition above about 52%; also: 0 = median of the neutral control wells
FadD28 binding: M. tuberculosis FadD28 bisubstrate binding inhibition; inhibition, % at 12.5 µM; actives 0.22% (n = 360,000); AID 588549; FadD28 bisubstrate probe binding, fluorescence polarization; in the data active = inhibition above about 8.5%, passing the limit was not always enough
UGM FP inh: Mtb UDP-galactopyranose mutase inhibition; actives 0.06% (n = 320,000); purified UGM, fluorescence polarization probe displacement; inhibition, % at 10 µM; P9WIQ1; AID 504406; in the data active = inhibition above about 10%, passing the limit was not always enough
Target sequence (P9WIQ1 whole entry, looked up): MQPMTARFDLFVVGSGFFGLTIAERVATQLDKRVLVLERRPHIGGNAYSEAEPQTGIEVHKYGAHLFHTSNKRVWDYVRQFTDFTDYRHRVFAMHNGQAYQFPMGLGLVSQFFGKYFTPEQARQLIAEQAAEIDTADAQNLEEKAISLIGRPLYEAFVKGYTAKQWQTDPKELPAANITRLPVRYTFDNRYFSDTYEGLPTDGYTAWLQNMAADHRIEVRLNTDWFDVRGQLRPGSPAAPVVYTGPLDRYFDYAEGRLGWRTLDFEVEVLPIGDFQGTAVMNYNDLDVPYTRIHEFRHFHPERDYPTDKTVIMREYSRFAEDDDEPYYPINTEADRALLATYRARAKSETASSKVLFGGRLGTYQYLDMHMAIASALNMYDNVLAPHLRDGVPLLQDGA
Rv3671c inh: Rv3671c (M. tuberculosis) protease inhibition; P9WHR9; actives 0.048% (n = 320,000); inhibition, % at 5.96 µM; AID 2606; in the data active = inhibition above about 38%;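 also: extracellular domain of Rv3671c used as enzyme; 0% = enzyme with DMSO and 100% = no enzyme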
BJeLR viability: kills HRASV12-expressing BJeLR cells; BJeLR (HRASV12) viability, CellTiter-Glo ATP luminescence, 48 h; inhibition, % (concentration not given with the values); actives 0.17% (n = 300,000); AID 1554; in the data active = inhibition above about 50%
An asterisk follows results filed as active; . = not tested or not shown.

SMILES | RecA intein inh | PrP 5UTR inh | FadD28 binding | UGM FP inh | Rv3671c inh | BJeLR viability
COc1ccc(CNC(=O)Nc2nc(C(N)Cc3ccc(C(F)(F)F)cc3)cs2)cc1 (configuration not stated) | . | . | -13.9 | . | . | .
CC1(C)CC(=O)C2=C(C1)NC1=C(C(=O)c3ccccc31)C2c1ccccc1 (configuration not stated) | 10.8 | -33.9 | 6.3 | . | 13.7 | -13.9
O=S(c1ccccc1O)S(=O)c1ccccc1O (configuration not stated) | . | -20.9 | 28.1* | . | . | .
CCN(CC)C(=O)C1=C(C)N(CCCOC)C(=O)C(CC(=O)NCCCCc2ccccc2)C1 (configuration not stated) | . | . | 0.4 | . | . | .
O=C1c2ccccc2CN1CCNC(=S)NC1CCCCC1 | 2.6 | 68.0* | -0.2 | -0.7 | -1.6 | .
COc1ccc(-c2csc(NC(=O)c3ccc(S(=O)(=O)N4CCc5ccccc5C4)cc3)n2)cc1 | 0.8 | -2.7 | -0.6 | 0.1 | -63.4 | 23.8
O=C1C(Cl)=C(NCC2CCCO2)C(=O)N1c1ccccc1 (configuration not stated) | 32.8* | -21.5 | -2.4 | 0.7 | 4.2 | 3.9
COC(=O)c1sc(-c2cccs2)cc1NC(=O)/C=C/C(=O)O | 42.1* | -16.1 | -4.5 | 2.3 | 5.3 | 2.8
CC1=CC(C)(C)N(S(=O)(=O)c2ccc(C)cc2)c2cc(C)ccc21 | 9.2 | -45.4 | -1.3 | -2.8 | -8.6 | 54.9*
CCCCOc1ccc(C2C3CN(C(=O)OCC)CC=C3C(C#N)=C(N)C2(C#N)C#N)cc1OC (configuration not stated) | 32.6* | -44.0 | -3.6 | 0.7 | 0.0 | -13.7
Cc1c(C)c2ccc(OCC(=O)NCCc3c[nH]c4ccccc34)cc2oc1=O | . | . | -1.6 | . | . | .
COc1cc(NS(=O)(=O)c2ccc(Nc3nc(-c4ccccn4)cs3)cc2)nc(OC)n1 | 4.3 | -20.6 | 3.1 | 3.6 | 10.4 | 2.4
CC(C)c1ccc2c(c1)CCC1C(C)(CN)CCCC21C (configuration not stated) | 11.7 | -21.4 | -7.0 | -0.5 | 10.6 | 107.4*
COc1ccc(-c2c(-c3cc(OC)cc(OC)c3)n(C)c3ccc(Br)cc23)cc1 | . | -29.9 | -3.3 | 1.4 | 11.5 | .
O=C(NNC(=O)c1ccc([N+](=O)[O-])o1)c1ccccc1 | 39.2* | -0.3 | -1.4 | -0.9 | 7.0 | -12.5
CN(CC(=O)Nc1ccccc1Br)C(=O)c1ccccc1OCc1ccccc1Cl | . | -9.5 | -4.9 | . | . | .
COCCCNC(=O)Cn1cc(/C=C2\C(=O)NC(=O)N(c3ccccc3F)C2=O)c2ccccc21 | 2.7 | . | 2.8 | 22.7* | 1.5 | 8.6
COC(=O)c1ccc(NC(=S)Nc2ccccc2)cc1 | 1.1 | -34.1 | 2.0 | 0.3 | 1.9 | 6.1
Cc1cccc(NC(=O)CN2C(=O)S/C(=C\c3cccn3-c3cccc(C(=O)O)c3)C2=O)c1 | -4.8 | -21.1 | 61.6* | 0.4 | -24.9 | -5.9
CC(C)N(CC(=O)Nc1ccc(Cl)cc1C(F)(F)F)C(=O)CCl | 59.1* | -6.2 | -2.0 | -1.4 | 1.3 | -6.1
O=C1N/C(=N\S(=O)(=O)c2ccccc2)S/C1=C\c1cc([N+](=O)[O-])ccc1O | 1.6 | -14.9 | 19.5* | -8.2 | 5.7 | 7.8
CCC(C)C(=O)OCC1(c2ccc(C)cc2OC(=O)C(C)C)CO1 (configuration not stated) | . | 1.8 | -3.0 | 2.9 | -3.2 | 53.0*
Cc1ccc(S(=O)(=O)N[C@@H](CCCCN)C(=O)CCl)cc1 | 50.4* | 19.8 | -2.4 | -0.5 | -1.8 | 10.0
COc1cc(/C=C(\C#N)C(=O)Nc2ccc3c(c2)OCCO3)ccc1O | 31.7* | -21.2 | -0.9 | -2.1 | 4.1 | 9.9
COc1ccc(NC(=O)C[C@H]2C(=O)N(c3ccccc3)C[C@@H]2CSC)cc1 | . | . | -5.8 | . | . | .
SMILES | RecA intein inh | PrP 5UTR inh | FadD28 binding | UGM FP inh | Rv3671c inh | BJeLR viability
CCN(CC)C(=O)CSc1nsc(SCC(=O)N(CC)CC)c1C#N | . | -6.3 | 0.7 | -1.4 | -5.8 | .
CC(C)CNC(=O)C1(C)CCCN1C(=O)c1cccnc1 (configuration not stated) | . | . | -1.8 | . | . | .
CC(=O)Nc1cccc(NC(=O)CSc2ncc(C(=O)Nc3ccc(F)cc3)c(=O)n2C)c1 | 2.8 | -20.4 | -3.1 | 2.6 | 12.1 | -2.5
COc1cc(/C=C2/S/C(=N/S(=O)(=O)c3ccccc3)NC2=O)c([N+](=O)[O-])cc1OC | -12.0 | -15.1 | 4.1 | -4.0 | -3.9 | 0.5
CCN(CC)c1ccc(/C=N/Nc2nc3ccccc3[nH]2)c(O)c1 | 29.7 | -4.1 | -5.1 | -1.8 | 32.1 | 60.3*
Nc1nc2c(ncn2[C@@H]2O[C@H](CNCc3ccccc3)[C@@H](O)[C@H]2O)c(=O)[nH]1 | . | . | 1.9 | . | . | .
CCCCC[C@@H](/C=C/C1C(=O)C=C[C@H]1C/C=C\CCCC(=O)OC)OC(C)=O (some centres not stated) | . | -27.3 | -4.2 | . | . | .
C[C@@H]1C[C@H]2OC(=O)C3(CO3)[C@H]2[C@H](O)[C@]2(C)C(=O)C3OC3[C@@H]12 (some centres not stated) | 18.4 | . | . | 0.3 | 1.4 | 72.9*
CC1(C)CC(=O)C=C(c2ccc(-c3cnc4ccccc4c3)cc2)C1=O | . | . | -2.3 | . | . | .
COc1cc(/C=C/C(=O)OCC(=O)Nc2ccc3c(c2)OCCO3)ccc1O | 0.9 | -21.2 | -3.1 | 1.1 | -13.4 | -3.0
O=c1[nH]cc(N=Cc2cc([N+](=O)[O-])ccc2O)c(=O)[nH]1 | 50.1* | . | . | -0.5 | -6.3 | 7.0
NS(=O)(=O)c1ccc(CNC(=O)C(Cc2ccccc2)NS(=O)(=O)c2ccccc2F)cc1 (configuration not stated) | 0.6 | -10.2 | 16.1* | -4.1 | -0.8 | 6.1
O=C(NCc1cccc(F)c1)c1[nH]c(C(F)(F)F)nc1-c1ccccc1 | . | . | 0.1 | . | . | .
O=C(COC(=O)c1ccc(O)cc1O)Nc1cccc2ccccc12 | . | -13.8 | 12.0* | -1.8 | -12.5 | .
O=C1/C(=C\c2ccc(O)c(O)c2)C(c2ccccc2)=NN1c1ccccc1 | 3.6 | -27.5 | 0.4 | . | . | 6.4
Cc1cc(C)cc(NS(=O)(=O)c2ccc(-c3cnc(C4CC4)o3)cc2)c1 | 1.7 | 67.1* | -4.4 | 1.7 | -40.3 | 57.8*
COc1ccc(C2=C(N)c3ccccc3C2=O)cc1 | 1.8 | -83.2 | -1.0 | 0.1 | 4.2 | 0.6
O=C(c1ccccc1)c1ccc(O)c(O)c1O | . | -10.9 | 2.4 | . | . | .
CSc1ccc(C(c2c(C(=O)O)[nH]c3ccccc23)c2c(C(=O)O)[nH]c3ccccc23)cc1 | 9.6 | 3.7 | 38.2* | 2.1 | 5.9 | 1.0
O=S(=O)(O)c1cc(O)c2cc(Nc3ccccc3)ccc2c1 | . | -12.4 | 28.1* | . | . | .
O=c1c2ccccc2nc(/C=C/c2ccc([N+](=O)[O-])o2)n1CCCO | 2.1 | 0.7 | -0.2 | 3.7 | 1.9 | 51.8*
COc1ccc2c(c1)C(O)C(CO)C(C(=O)O)C2 (configuration not stated) | . | -17.7 | -0.4 | . | . | .
OCCc1ccc(O)cc1 | . | -24.7 | -3.9 | -1.2 | -1.8 | .
Cc1cc(O)c(C(C)C)cc1N=Cc1cc([N+](=O)[O-])ccc1O | -1.8 | -13.4 | 0.3 | 2.1 | -1.5 | -4.6
COc1ccc(C(=O)/C=C2\C(=O)Nc3ccc(Br)cc32)cc1 | . | 49.2 | -6.4 | . | . | .
CC1=NN(c2cccc(C(=O)O)c2)C(=O)/C1=C\C=C\c1ccco1 | 3.8 | -19.4 | 11.3* | -0.4 | 2.2 | 5.0
O=C(O)[C@@H](c1ccccc1)N1Cc2ccccc2C1=O | 32.1* | -1.0 | 0.0 | -2.1 | 7.3 | 4.1
CC1(CC(=O)N/N=C/c2ccc(OCc3ccc(Cl)cc3Cl)cc2)OCCCO1 | 38.6* | -5.2 | -3.0 | 2.7 | -11.1 | 17.4
COc1ccccc1NC(=O)c1nc(S(=O)(=O)Cc2ccccc2)ncc1Cl | 3.1 | -9.7 | -2.7 | -2.2 | -10.5 | -14.3
